# Source: PubChem BioAssay (NCI)
# Compounds without any hit were thinned out: in the full panel of roughly 79,000, 15% have a hit. A number with no mark means an inactive call. The source made the active and inactive calls. Cut-off read from the data, not from the text of the source: active = growth inhibition above about 70%; inactive = the rest. Where a SMILES comes first, the peptide text is derived from it. The star is where a group is joined. Boc = CC(C)(C)OC(=O)*
# How the values were obtained:
# [1] = NCI Yeast Anticancer Drug Screen. Data for the rad50 strain (AID 155);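 note: 0% = growth of vehicle-only cultures of the same strain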; settings: S. cerevisiae rad50 strain growth inhibition; at 50.0 µM; stronger effect = higher value
# How it was run: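 Genetically altered yeast (DNA repair pathway); compound treatment; growth inhibition vs vehicle ctrl.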
# [2] = NCI Yeast Anticancer Drug Screen. Data for the mec2-1 strain (AID 157); settings: S. cerevisiae mec2-1 strain, at 50.0 µM, stronger effect = higher value
# How it was run: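 Growth inhibition is read against vehicle-treated controls after compound exposure of the mec2-1 yeast strain, which is defective in DNA damage repair or cell cycle control.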
# [3] = NCI Yeast Anticancer Drug Screen. Data for the sgs1 mgt1 strain (AID 161);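 note: 0% = growth of cultures given vehicle only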; settings: S. cerevisiae sgs1 mgt1 strain, at 50.0 µM, stronger effect = higher value
# How it was run: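 Growth of a repair-deficient yeast mutant was monitored after compound treatment and expressed as inhibition relative to vehicle-treated cultures.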
# [4] = NCI Yeast Anticancer Drug Screen. Data for the cln2 rad14 strain (AID 165);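 note: 0% = growth equal to vehicle treated cultures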; settings: S. cerevisiae cln2 rad14 strain, at 50.0 µM, stronger effect = higher value
# How it was run: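 Growth inhibition, relative to vehicle-treated controls, is the read-out. The test organism is a yeast strain with defined genetic alterations, cln2 rad14.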
# [5] = NCI Yeast Anticancer Drug Screen. Data for the bub3 strain (AID 167); settings: S. cerevisiae bub3 mutant strain, at 50.0 µM, stronger effect = higher value
# How it was run: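 Yeast carrying a defined mutation is treated with each compound, and growth is compared with that of vehicle-exposed cells to give inhibition.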
# [6] = NCI Yeast Anticancer Drug Screen. Data for the mlh1 rad18 strain (AID 175); settings: S. cerevisiae mlh1 rad18 strain growth inhibition; at 50.0 µM; stronger effect = higher value
# How it was run: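 Cells of a genetically altered yeast strain, deficient in DNA damage repair, were treated with compound. Their growth was then compared with that of vehicle-treated cultures to give inhibition.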
Compound,growth inhibition [1] [%],growth inhibition [2] [%],growth inhibition [3] [%],growth inhibition [4] [%],growth inhibition [5] [%],growth inhibition [6]
Cc1ccc(I)cc1,-59.4,-32.6,-33.9,-7.5,-2.9,-19.1%
O=C(N/C(=C\c1cc(Cl)ccc1Cl)c1nc2ccccc2[nH]1)c1ccccc1,50.2,8.65,31.9,25,43.9,42.3%
C[C@@]12CCC(=O)C=C1CC[C@H]1C2CC[C@]2(C)C1CC[C@H]2C(=O)COC(=O)CCC(=O)O (some centres not stated),-1.85,-7.8,21.1,-22.4,2.55,-33.7%
C[N+](C)(Cn1nc(Cl)c2ccc([N+](=O)[O-])cc21)Cn1nc(Cl)c2ccc([N+](=O)[O-])cc21,43.6,-5,18.8,28.1,-0.25,27.9%
CCc1c2c(cc3c1CC1(C3)Cc3cc4c(c(C(=O)OC)c3C1)CCCC4)CCCC2 (configuration not stated),-18.8,-16.4,-20.8,9.65,-14,-25.9%
c1ccc(CNc2cnccn2)cc1,-20.5,10.7,-7.75,-22.1,-3.7,-4.95%
CCOC(=O)CCN1C(=O)C(=O)N(c2ccc(OC)cc2)C1=S,-7,-6.6,3.75,-57.1,5,-5.6%
CC(C)(C=O)OC(=O)c1cc([N+](=O)[O-])cc([N+](=O)[O-])c1,7.2,-14.2,27.4,29.8,-8,1.6%
CN1CCN(CCCN2CC(=O)N3Cc4ccccc4CN3C(=O)C2)CC1,-26.6,-1.35,-9.45,1,5.15,-3%
NS(=O)(=O)c1cc2c(cc1Cl)NC(C(=O)NNC(=O)c1ccncc1)=NS2(=O)=O,-1.6,-16.5,-4.8,1.3,-11.9,-20.4%
COC(=O)C1=C(C(=O)OC)C2(CCCCCC2=O)OC1=O (configuration not stated),-0.65,5.45,-12.8,8.9,3.85,-8.25%
CC(=O)CC(C)=Nc1ccc([N+](=O)[O-])cc1,1.75,-3.9,-6.7,-34.5,-16.6,2.3%
CCCCCSCCC(=O)O,12.4,11.7,11.2,4.25,-1.2,-6.35%
Clc1ccc(NC2=NCCN=C(Nc3ccc(Cl)c(Cl)c3)SS2)cc1Cl,-26.9,-21.4,-14.7,-14.1,-28.1,-33.6%
O=C1CN(CN2CCOCC2)C(=O)CN1CN1CCOCC1,39.3,19.1,44,18.6,36.2,32.9%
CCCCCCCCCCCCCCCCCCCCOC1OC(COC(C)=O)C(OC(C)=O)C(OC(C)=O)C1OC(C)=O (configuration not stated),-21.3,-14.2,-16.9,12,-5.7,-20.4%
COc1ccc(C2N(NC(=O)c3ccncc3)C(=O)CS2(=O)=O)cc1F (configuration not stated),-3.95,-12.6,-11.8,-1.55,0.75,0.95%
CCCCCC(=C/c1ccccc1)/C=N/N1CCN(/N=C/C(=C/c2ccccc2)CCCCC)CC1,32.1,10.8,22.4,3.2,-0.85,11.2%
O=C1OC(/C=C/c2ccccc2)=NC/1=C\c1ccccc1Cl,29.8,15.4,35,21.6,17.4,20.4%

Compound,growth inhibition [1] [%],growth inhibition [2] [%],growth inhibition [3] [%],growth inhibition [4] [%],growth inhibition [5] [%],growth inhibition [6]
COc1ccc(C(=O)CC(C#N)c2ccc(OC)cc2)cc1 (configuration not stated),-6.5,3.25,0.55,-21.2,-4.75,-1.35%
Cc1cc(=O)c2c(=O)n(-c3ccccc3)[nH]c2[nH]1,-34.7,-13.1,-11.2,-27.2,-13.4,-6.35%
CC(=O)C1CCC(CCCC(C)C)CC1 (configuration not stated),13.9,-2.4,-2.75,-10.4,2.4,6.2%
COc1cc([N+](=O)[O-])ccc1NC(=O)C(Br)C(Br)C(=O)O (configuration not stated),-6.6,5.15,-12.5,-28.1,-0.35,16.4%
CSc1nc(Cl)nc2c1nc(SC)n2-c1ccccc1,-8.4,7.95,-0.45,-8.95,16.5,-15%
NCOC(=O)Cc1ccc(Br)cc1,14.8,6.65,-0.35,-2.55,4.15,18.6%
CN(C)CCNC(=O)CN,0.15,-12.2,4.1,-0.6,5.9,2.75%
CC(C)(C)OC(=O)NC(Cc1ccc(O)cc1)C(=O)N1CCCC1C(=O)O (stereo not drawn) (Boc-Tyr-Pro-OH; configuration not given here),-13,-11.3,-20.9,-10.2,-22.9,-23.1%
COC1CC(NC(C)=O)C2OC(c3ccccc3)OCC2O1 (configuration not stated),4.35,11.2,-10.2,6.1,-3.45,4.45%
O=[N+]([O-])c1ccc(S(=O)(=O)c2ccc(N=CN3CCCC3)cc2)cc1,22.9,16.4,18.4,4.05,18,23%
Cc1cc(=O)oc2cc(OCCCOc3ccc4c(C)cc(=O)oc4c3)ccc12,19.1,5.45,-2.1,-4.1,-5.2,13.3%
CN1CCN(Cc2cc(C(C)(C)C)cc(-c3ccccc3)c2O)CC1,39.4,-25.1,6.9,6.45,8,25.6%
COC(=O)N/N=C/c1ccc(NC(C)=O)cc1,7.8,0,-13.8,-75.6,-4.95,-5%
CC(=O)/C(=C\c1ccc([N+](=O)[O-])o1)C(=O)CCN(C)C,25.1,38.4,63,22.9,39.5,84.8% (active)
N#Cc1cnc(SCC(=O)O)nc1N,-27.2,-39.6,-15.5,8.8,-36.2,-13.4%
CN1CCC(O)(C(C)(C)C)CC1,-5.05,-5.15,3.65,10.9,-3.7,-68.9%
Cc1cc(=O)oc2c(C)c3oc4c(c3cc12)CN(C)CC4,26.9,10.9,25.4,20,13.9,25.8%
C/C(Cc1ccccc1)=N\NS(=O)(=O)c1ccc(C)cc1,44.4,-2.15,35.9,8.85,1.1,34.6%
